# Reference: PMC4336329 (PLoS ONE, 2015)
# The campaign covered roughly 310,000 compounds. About 14,000 (4.5%) showed an effect of 50% or more. The effect is printed as a negative number. The sample as a whole holds a higher share of strong results than the screen did.
# Biological target: human ether-à-go-go-related gene (hERG) potassium channel (human, UniProt Q12809)
# Assay: primary screen, population patch clamp on CHO cells stably expressing hERG; higher = less effect of the substance
# 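Note: peak tail current of the secondary pulse compared with the same well before compound.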
# human ether-à-go-go-related gene (hERG) potassium channel, sequence (Q12809 whole entry, looked up): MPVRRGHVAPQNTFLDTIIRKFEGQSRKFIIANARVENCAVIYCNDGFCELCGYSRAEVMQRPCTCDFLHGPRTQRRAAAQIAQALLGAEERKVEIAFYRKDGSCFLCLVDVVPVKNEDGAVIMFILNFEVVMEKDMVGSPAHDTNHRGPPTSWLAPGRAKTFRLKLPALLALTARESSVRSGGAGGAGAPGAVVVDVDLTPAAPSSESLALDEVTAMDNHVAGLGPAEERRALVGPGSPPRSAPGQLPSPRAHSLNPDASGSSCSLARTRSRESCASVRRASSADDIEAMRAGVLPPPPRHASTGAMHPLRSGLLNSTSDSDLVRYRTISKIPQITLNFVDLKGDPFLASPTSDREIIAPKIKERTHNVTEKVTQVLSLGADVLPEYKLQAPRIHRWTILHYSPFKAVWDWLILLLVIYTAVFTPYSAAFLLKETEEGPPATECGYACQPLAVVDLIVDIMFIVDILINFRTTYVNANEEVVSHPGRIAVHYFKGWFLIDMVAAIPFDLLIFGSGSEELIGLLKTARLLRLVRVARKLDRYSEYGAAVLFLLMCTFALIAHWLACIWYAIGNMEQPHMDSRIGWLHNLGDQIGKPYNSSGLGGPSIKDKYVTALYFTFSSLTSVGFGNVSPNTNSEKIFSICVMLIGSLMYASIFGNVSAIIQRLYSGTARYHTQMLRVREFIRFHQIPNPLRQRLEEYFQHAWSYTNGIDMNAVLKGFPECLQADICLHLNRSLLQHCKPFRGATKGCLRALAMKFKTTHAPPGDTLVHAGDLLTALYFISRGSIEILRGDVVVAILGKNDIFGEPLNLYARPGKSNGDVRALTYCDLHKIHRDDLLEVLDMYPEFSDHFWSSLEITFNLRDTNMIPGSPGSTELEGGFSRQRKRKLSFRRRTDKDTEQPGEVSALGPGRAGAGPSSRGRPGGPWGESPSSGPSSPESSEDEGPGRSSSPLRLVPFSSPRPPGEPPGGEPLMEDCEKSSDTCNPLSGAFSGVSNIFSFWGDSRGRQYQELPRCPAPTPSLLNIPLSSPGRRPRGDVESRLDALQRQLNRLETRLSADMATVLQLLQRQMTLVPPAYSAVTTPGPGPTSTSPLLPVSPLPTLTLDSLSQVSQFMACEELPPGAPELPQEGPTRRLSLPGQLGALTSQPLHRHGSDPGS
row,Structure (SMILES),"hERG current change (%, negative = inhibition) at 10uM [%]"
1,O=C1Nc2cc(C(=O)NCCCN3CCOCC3)ccc2S/C1=C/c1cccc(Cl)c1,9.36
2,Cc1cccc(-n2cnc3cc(C(=O)N4CCCCC4)ccc32)c1,-21.3
3,O=C1CN(C(=O)c2ccc(Br)o2)C(c2ccccc2)c2cc(F)ccc2N1 (stereo not shown),-45.3
4,Cc1cc(C(=O)COc2ccccc2[N+](=O)[O-])c(C)n1-c1cccc(S(=O)(=O)N2CCOCC2)c1,-9.82
5,O=C(Nc1ccc(Oc2cccnc2)cc1)C1CCCCN1Cc1ccc(CO)o1 (stereo not shown),1.59
6,COc1cc(NC(=O)c2ccccc2)ccc1NC(=O)c1cc2ccccc2o1,25.8
7,CCN(CC)c1ccc(C(=O)N2CCN(Cc3ccccc3)CC2)cc1,-37.8
8,CCC1=[N+](CC(=O)c2ccc(Br)cc2)CCn2c(C)ccc21.[Br-],-6.76
9,CC1CCN(C(=O)/C(=C\c2ccccc2F)NC(=O)c2ccccc2)CC1,-52.7
10,N/C(Cc1ccc([N+](=O)[O-])cc1)=N\OC(=O)CC1CCCCC1,-68.5
11,Cl.O=C(NCCc1ccccn1)c1cc(-c2cccc3ccccc23)nc2ccccc12,-27.1
12,COc1cc2cc(C(=O)NCCc3ccccc3)[nH]c2cc1OC,19.2
13,Cc1ccc(CN2CCN(/N=C/c3ccc(O)c(O)c3)CC2)cc1,-21.7
14,O=c1cc(CN2CCOCC2)c2cc(Cl)ccc2o1,-0.546
15,Nn1c(COc2ccccc2F)nnc1SCC(=O)NC1CCS(=O)(=O)C1 (stereo not shown),-7.72
16,CCC[C@H](CN[C@@H](CNC)[C@H](C)O)NCCc1ccc(OC)cc1,2.16
17,Cc1cc(NC(=O)CN2C(=O)NC(C)(c3ccc(Cl)cc3)C2=O)no1 (stereo not shown),39.2
18,CCN1CCN(CCCCSc2ccccc2)CC1.O=C(O)C(=O)O,-28.3
19,Cc1ccc(NC(=O)CSc2nc(=O)n(CCCN(C)C)c3c2CCC3)c(C)c1,-50.6
20,CCn1nnnc1SCC(=O)Nc1cc(OC)cc(OC)c1,11.8
21,Nc1nc2n(n1)C(c1c(F)cccc1Cl)CC(c1ccc(F)cc1)N2 (stereo not shown),-62.4
22,NS(=O)(=O)c1ccc(NC(=O)CN2CCN(S(=O)(=O)/C=C/c3ccccc3)CC2)cc1,-9.04

row,Structure (SMILES),"hERG current change (%, negative = inhibition) at 10uM [%]"
1,OCCCNc1nc(-c2ccc(Cl)cc2)nnc1-c1ccccc1,-40
2,Cc1nc2n(c(=O)c1CCN1CCC(c3noc4cc(F)ccc34)CC1)CCCC2,-68
3,CCC1(Cc2ccccc2)NC(=O)c2ccccc2O1 (stereo not shown),2.36
4,CCN1CCN(CCNC(=O)CCCn2nc(C)c3c(C)n(-c4ccc(C)cc4)nc3c2=O)CC1,0.678
5,COc1ccc(-c2c[n+](CC(=O)N3c4ccccc4Sc4ccccc43)c3n2CCC3)cc1.[Cl-],-38.2
6,O=C(Nc1ccc2c(c1)OCO2)C1CCN(C(=O)c2ccc(Br)cc2)CC1,-70.5
7,CC(C)(C)c1cc(NC(=O)CSc2nnc(NCc3ccccc3)s2)n(-c2ccccc2)n1,-50.1
8,CCOC(=O)N1CCC2(CC1)C(C#N)=C(N)OC1=C2C(=O)CCC1,-0.515
9,O=C(N/C(=C/c1ccccc1F)C(=O)N1CCCCC1)c1ccccc1,10.1
10,Cc1ccc(S(=O)(=O)N(c2cccc(C(F)(F)F)c2)C2C=CS(=O)(=O)C2)cc1 (stereo not shown),6.3
11,N#CCSc1nnc(-c2ccccc2O)n1Cc1ccccc1,5.13
12,O=C(CSc1cccc[n+]1[O-])Nc1ccc(C(F)(F)F)cc1[N+](=O)[O-],4.31
13,Cc1ccccc1NC(=O)Cn1nnc2ccccc21,-12
14,NC(=O)C1CCN(C2CC(=O)N(Cc3cccs3)C2=O)CC1 (stereo not shown),0.931
15,Cc1ccc2c(CC(=O)OCc3cc(=O)n4c(n3)sc3ccccc34)coc2c1,5.05
16,c1ccc(-c2nc(CSc3n[nH]c(-c4cccs4)n3)cs2)cc1,-15.1
17,COc1cccc(N(CC(=O)NC2CCCC2)C(=O)CCC(=O)Nc2cc(C)on2)c1,-16.4
18,O=C(c1ccccc1)c1ccc(OCC(O)CNC2CCCc3ccccc32)cc1 (stereo not shown),-31.7
19,CCc1nc(N(CC)CC)c2oc3ccccc3c2n1.Cl,-21.1
20,O=C(NCC(c1cccnc1)N1CCN(c2ccc(F)cc2)CC1)Oc1ccccc1 (stereo not shown),-26.4
21,CC(C)(C)N1CC(C(=O)Nc2ccc(C#N)cc2)CC1=O (stereo not shown),11.6
